Test [1] can be described thus: CCTE_Harrill_HTTr_Viability_DMEM_6hr: (Pilot) CCTE's 6-hour Cell Viability Assessment for the High-Throughput Transcriptomics (HTTr) Platform, in MCF-7 cells cultured in DMEM + 10% fetal bovine serum, Harrill Lab (AID 2283973). In a few lines: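 MCF-7 cells in DMEM + 10% FBS, eight-point dilution series, 6 h exposure. Membrane integrity by propidium iodide exclusion with high-content imaging; bidirectional fit versus DMSO.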

A short description of test [2]: CCTE_Harrill_HTTr_Viability_DMEM_12hr: (Pilot) CCTE's 12-hour Cell Viability Assessment for the High-Throughput Transcriptomics (HTTr) Platform, in MCF-7 cells cultured in DMEM + 10% fetal bovine serum, Harrill Lab (AID 2283974). The procedure, abridged: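 MCF-7 cells in DMEM + 10% FBS exposed 12 h to an eight-point dilution series; membrane integrity scored by propidium iodide exclusion with high-content imaging, bidirectional fitting versus DMSO.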

Test [3] can be described thus: CCTE_Harrill_HTTr_Viability_DMEM_24hr: (Pilot) CCTE's 24-hour Cell Viability Assessment for the High-Throughput Transcriptomics (HTTr) Platform, in MCF-7 cells cultured in DMEM + 10% fetal bovine serum, Harrill Lab (AID 2283975). The procedure, abridged: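 MCF-7 cells in DMEM with 10% FBS exposed for 24 hours to an eight-point dilution series. Membrane integrity by propidium iodide exclusion with high content imaging; bidirectional fit against DMSO.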

Test [4] can be described thus: CCTE_Harrill_HTTr_Viability_PRF_DMEM_6hr: (Pilot) CCTE's 6-hour Cell Viability Assessment for the High-Throughput Transcriptomics (HTTr) Platform, in MCF-7 cells cultured phenol red-free DMEM + 10% charcoal-stripped fetal bovine serum, Harrill Lab (AID 2283976). The procedure, abridged: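 MCF-7 cells in phenol red-free DMEM with 10% charcoal-stripped FBS exposed 6 hours to an eight-point dilution series. Propidium iodide exclusion imaged; curves fitted bidirectionally against DMSO.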

Test [5] is described as follows: CCTE_Harrill_HTTr_Viability_PRF_DMEM_12hr: (Pilot) CCTE's 12-hour Cell Viability Assessment for the High-Throughput Transcriptomics (HTTr) Platform, in MCF-7 cells cultured in phenol red-free DMEM + 10% charcoal-stripped fetal bovine serum, Harrill Lab (AID 2283977). The source says:
(§1) This is a cell-based assay that evaluates cell viability using high content imaging to evaluate membrane integrity using propidium iodide dye exclusion in a 384 well format.One of seven assay components measured from the CCTE_Harrill_HTTr_Viability assay. This was part of a pilot experiment. This is a cell-based assay that evaluates cell viability in MCF-7 cells cultured in phenol red-free DMEM + 10% charcoal-stripped fetal bovine serum. High content imaging is used to evaluate membrane integrity using propidium iodide dye exclusion. Measurements are taken at 12 hours after chemical dosing in 384-well format.The assay component endpoint CCTE_Harrill_HTTr_Viability_PRF_DMEM_12hr was analyzed with bidirectional fitting relation to DMSO as the negative control and baseline of activity. Using a type of viability reporter to understand changes in cytotoxicity, gain-of-signal activity can be used to evaluate membrane integrity using propidium iodide dye exclusion. To generalize the intended target to other relatable targets, this assay endpoint is annotated to cell cycle, where the subfamily is cytotoxicity.
Chemicals were tested in MCF7 cells in an eight point dilution series with a twelve hour exposure duration.

Test [6] in a line: CCTE_Harrill_HTTr_Viability_PRF_DMEM_24hr: (Pilot) CCTE's 24-hour Cell Viability Assessment for the High-Throughput Transcriptomics (HTTr) Platform, in MCF-7 cells cultured in phenol red-free DMEM + 10% charcoal-stripped fetal bovine serum, Harrill Lab (AID 2283980).
From the text: as §1, with “24” for “12”, “CCTE_Harrill_HTTr_Viability_PRF_DMEM_24hr” for “CCTE_Harrill_HTTr_Viability_PRF_DMEM_12hr”
Chemicals were tested in MCF7 cells in an eight point dilution series with a twenty-four hour exposure duration.

Test [7] addresses Retinoic acid receptor RXR-alpha (Homo sapiens) (UniProt P19793). The test is described as follows: TOX21_TR_RXR_BLA_Agonist_Followup_ratio: Tox21 Thyroid Hormone Receptor beta Retinoid X Receptor alpha (RXRa) Agonism Beta-lactamase (BLA) Follow-Up Assay, Ratio (AID 2283968; active = hit-call score of the fitted dose curve at least 0.9, where 1 is the maximum). In a few lines:
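RXRa-UAS-bla HEK293T cells, 5 h attachment at 37C/5% CO2, then 11 concentrations in triplicate for 16 h; 9-cis retinoic acid positive control. FRET-B/GCCF4-AM substrate 2 h at room temperature; 460:530 nm ratio, fitted for gain versus DMSO.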

For test [8] the target is unchanged. Put plainly: TOX21_TR_RXR_BLA_Antagonist_Followup_ratio: Tox21 Thyroid Hormone Receptor beta Retinoid X Receptor alpha (RXRa) Antagonism Beta-lactamase (BLA) Follow-Up Assay, Ratio (AID 2283972; active = hit-call score of the fitted dose curve at least 0.9, where 1 is the maximum). The source says:
GeneBLAzer RXRa-UAS-bla HEK293T assay (RXRa-bla) (ThermoFisherScientific Catalog No. K1697) was run in qHTS 1536 well format as a secondary assay for specificity of response in the TOX21_TR_GH3_LUC_Agonist assay.TOX21_TR_RXR_BLA_Antagonist_Followup_ratio is an assay readout measuring reporter gene via receptor activity and designed using inducible reporter (beta lactamase induction) detected with GAL4 b-lactamase reporter gene. The signal is derived from the ratio of cleaved (ch2) to uncleaved (ch1) reporter gene substrate used as the measure of target activity.Data from the assay component TOX21_TR_RXR_BLA_Antagonist_Followup_ratio was analyzed into 1 assay endpoint. This assay endpoint, TOX21_TR_RXR_BLA_Antagonist_Followup_ratio, was analyzed in the positive analysis fitting direction relative to DMSO as the negative control and baseline of activity. Using a type of inducible reporter, loss-of-signal activity can be used to understand changes in the reporter gene as they relate to the gene RXRA. Furthermore, this assay endpoint can be referred to as a primary readout, because this assay has produced multiple assay endpoints and this ratio serves a reporter gene function to understand target activity. To generalize the intended target to other relatable targets, this assay endpoint is annotated to the nuclear receptor intended target family, where subfamily is non-steroidal. […]

Test [9] is described as follows: TOX21_TR_RXR_BLA_Antagonist_Followup_viability: Viability Assessment in the Tox21 Thyroid Hormone Receptor beta Retinoid X Receptor alpha (RXRa) Antagonism Beta-lactamase (BLA) Follow-Up Assay (AID 2283979; active = hit-call score of the fitted dose curve at least 0.9, where 1 is the maximum). In a few lines: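 RXRa-UAS-bla HEK293T cells seeded 2,500/well in phenol red-free DMEM with 2% charcoal-stripped FBS, attached 5 h, then exposed to compounds at 11 concentrations in triplicate for 16 h at 37C/5% CO2. Viability read by CellTiter-Glo ATP luminescence; bidirectional fit versus DMSO.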

A short description of test [10]: TOX21_TR_RXR_BLA_Agonist_Followup_viability: Viability Assessment in the Tox21 Thyroid Hormone Receptor beta Retinoid X Receptor alpha (RXRa) Agonism Beta-lactamase (BLA) Follow-Up Assay (AID 2283970; active = hit-call score of the fitted dose curve at least 0.9, where 1 is the maximum). In a few lines:
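RXRa-UAS-bla HEK293T cells, 2,500/well in phenol red-free DMEM with 2% charcoal-stripped FBS, dosed for 16 h at 37C. Viability measured by CellTiter-Glo ATP luminescence; fitted bidirectionally against DMSO baseline, loss of signal indicating cytotoxicity.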

The record followed here is PubChem BioAssay (EPA / NIEHS).

Structures are written as SMILES. Records with an inconclusive call do not appear. The source made the active and inactive calls. Rule for the calls, unless noted: active = hit-call score of the fitted dose curve at least 0.9, where 1 is the maximum; inactive = score below 0.9.

Sequence of Retinoic acid receptor RXR-alpha (Homo sapiens) (P19793 whole entry, looked up): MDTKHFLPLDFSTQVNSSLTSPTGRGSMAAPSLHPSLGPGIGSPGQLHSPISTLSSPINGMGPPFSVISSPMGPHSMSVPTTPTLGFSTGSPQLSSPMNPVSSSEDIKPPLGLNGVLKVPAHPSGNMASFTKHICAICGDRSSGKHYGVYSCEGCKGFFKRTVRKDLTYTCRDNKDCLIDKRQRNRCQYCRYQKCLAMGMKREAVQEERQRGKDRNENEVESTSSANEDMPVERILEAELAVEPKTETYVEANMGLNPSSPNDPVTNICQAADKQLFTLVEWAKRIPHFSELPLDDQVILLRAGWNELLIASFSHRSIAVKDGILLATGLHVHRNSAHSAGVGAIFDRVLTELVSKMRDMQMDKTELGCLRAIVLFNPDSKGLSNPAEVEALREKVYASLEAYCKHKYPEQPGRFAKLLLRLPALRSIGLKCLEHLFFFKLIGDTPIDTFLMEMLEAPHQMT

Regarding `CC1(C)NC(=O)N(c2ccc([N+](=O)[O-])c(C(F)(F)F)c2)C1=O`, the result in test [1], in test [2], in test [3], in [4], in test [5] and in test [6] was inactive.
Turning to `O=C1O[C@H]([C@@H](O)CO)C(O)=C1O`, the outcome in test [7] was inactive.
On to `COc1cc(C(=O)NC2CCN(C)CC2)ccc1Nc1ncc2c(n1)N(C1CCCC1)CC(F)(F)C(=O)N2C`, for which the outcome in test [8] was inactive. Further, the AC50 in test [9] is 26 µM (active).
For the compound `O=C(O)Cc1cc(I)c(Oc2ccc(O)c(I)c2)c(I)c1`, in [10], the compound was called inactive.

By AC50 is commonly meant the concentration at which the activity in the assay is half-maximal.
